These results are taken from ChEMBL document CHEMBL3988442, “University of Dundee, Small-Polar-MMV Screening Library” (2021).

The whole screen tested about 48,000 compounds, of which about 13,000 (27%) showed an effect of 50% or more. The list shows a part of the results.

For this assay, the system named is Wolbachia pipientis. The assay can be described thus: Anti-Wolbachia Cell-Based Screen. The arrangement: scale not given: in the data most compounds retested in dose-response had high values. Format: functional. As to conditions: 5 µM.
For `O=C(O)C(F)(F)F.O=C(c1ccccn1)N1CCC2(CCCN(c3nncs3)C2)C1` (stereo not drawn), the “Percent Effect” value worked out at -19.65%.

For `CC(C)C(NC(=O)Cn1nc2c(cc1=O)CCCC2)C(=O)O` (stereo not drawn), the “Percent Effect” value is listed as 113%.

As to `COc1ccccc1C(=O)N1CCCC1c1ncc2c(n1)CCNC2.Cl` (stereo not drawn), the “Percent Effect” value stood at 126.5%.

`Cc1cc(C)nc(CCNC(=O)C(c2ccc(F)cc2)N(C)C)n1` (stereo not drawn): the “Percent Effect” value was 7.326%.

For `CN(C)C1(CNC(=O)C/C=C/c2ccc(F)cc2)CCOCC1`, the “Percent Effect” value is 1.504%.

With `O=C(NCC(Cc1cccc(F)c1)N1CCCC1=O)c1ccccc1` (stereo not drawn), the “Percent Effect” value is -3.129%.

Regarding `N#Cc1cnc(N2Cc3cnn(Cc4ccc(F)cc4)c3C2)nc1N`, the “Percent Effect” value came to -0.8846%.

As for `CCc1nc2c(N3CCC4(CC3)CC(=O)N(CC)C4)ncnc2o1`, the “Percent Effect” value was -6.459%.

Turning to `O=C(C1CCCC1)N1CCCC2(CCN(c3cnccn3)CC2)C1.O=C(O)C(F)(F)F`, the “Percent Effect” value is -29.32%.

For the molecule `Cc1ccc(CNC2CC3(CCN(CCO)CC3)c3ccccc32)s1.O=C(O)C(F)(F)F.O=C(O)C(F)(F)F` (stereo not drawn), the “Percent Effect” value turned out to be 107.2%.

`Cn1cncc1CN1CCC2(CC1)CCN2c1ncccn1`: the “Percent Effect” value came out at 0.5048%.

As to `C/C=C(/C)C(=O)NS(=O)(=O)c1ccc(Cl)cn1`, the “Percent Effect” value turned out to be 2.315%.

Regarding `CN(c1ccc(C#N)cn1)C1CCCN(Cc2noc(C3CC3)n2)C1` (stereo not drawn), the “Percent Effect” value is 3.102%.

For the molecule `CCCS(=O)(=O)N1C[C@H]2OC(=O)N(CCc3cccc(Cl)c3)[C@H]2C1`, the “Percent Effect” value is given as -3.172%.

In the case of `Cc1ccc(CN2CCCn3cnc(COCC4CC4)c3C2)o1.O=C(O)C(F)(F)F`, the “Percent Effect” value was determined as 8.584%.

Consider `Cc1noc(C)c1CC(=O)NCC(CC(C)C)N1CCOCC1` (stereo not drawn), for which the “Percent Effect” value was found to be -1.173%.

In the case of `O=C(NCC1CCCN(C(=O)NCCc2ccccc2)C1)c1ccco1` (stereo not drawn), the “Percent Effect” value was -12.18%.

In the case of `O=C1CO[C@H]2CN(S(=O)(=O)c3ccccc3)C[C@H]2N1c1ccccc1`, the “Percent Effect” value was -3.468%.

With `Cc1nc(Nc2ccc(Cl)cn2)sc1C(=O)NC(C)C`, the “Percent Effect” value was 4.933%.

In the case of `Cc1occc1C(=O)Nc1ccc(C(=O)NC[C@H]2CCCN2)cc1`, the “Percent Effect” value is reported as -11.64%.

For the molecule `Cc1nsc(N2CCCN(c3ccc(C#N)cn3)CC2)n1`, the “Percent Effect” value is recorded as 7.107%.

On to `Cc1cc(C[C@@H]2CCC[C@H]2NCc2ccccc2C(F)(F)F)on1.O=C(O)CC(O)(CC(=O)O)C(=O)O`, for which the “Percent Effect” value is recorded as -4.697%.

`O=C(NC1CC1)C1CCc2nnc(-c3cccnc3)n21` (stereo not drawn): the “Percent Effect” value is 102.7%.

On to `NC(=O)C1CCN(CCCc2ccc(C(F)(F)F)cc2)CC1`, for which the “Percent Effect” value is listed as 5.084%.

For `COCc1nc2cc3c(cc2c(=O)o1)OCCCO3`, the “Percent Effect” value is reported as -7.292%.

As for `O=C1CCOCCN1Cc1ccc(Cl)c(Cl)c1`, the “Percent Effect” value is reported as 9.877%.

Turning to `Cn1ccnc1CN1CCOC(C)(C(=O)N2CCOCC2)C1` (stereo not drawn), the “Percent Effect” value is listed as 108.3%.

For `CCNC(=O)N1CCC2(CC1)CCn1c(C3CC3)cnc12`, the “Percent Effect” value was 0.3432%.

As for `COCCN(C)C(=O)Cn1cccc(OC)c1=O`, the “Percent Effect” value was -3.023%.

As to `CN(C)CCN1CC2(CCC1=O)CCN(C(=O)c1ccn(C)n1)CC2`, the “Percent Effect” value is given as 6.742%.

Consider `Cn1cncc1C(=O)N1CCOC2(COCCN(CC3CC3)C2)C1.O=C(O)C(F)(F)F` (stereo not drawn), for which the “Percent Effect” value was 104.1%.

As for `CC1c2ncc(Cn3cncn3)n2CCN1C(=O)N(C)C` (stereo not drawn), the “Percent Effect” value came out at 113.2%.

As to `Cc1ccc(C(C)(O)CNC(=O)c2sccc2OC(F)F)o1` (stereo not drawn), the “Percent Effect” value is reported as -15.69%.

For `CCS(=O)(=O)N1CCc2ccc(NC(=O)Nc3cccc(F)c3)cc21`, the “Percent Effect” value is 144.6%.

For `CS(=O)(=O)N1CCCC12CCN(Cc1nccs1)CC2.O=C(O)C(F)(F)F`, the “Percent Effect” value is reported as -14.48%.

For the molecule `CC(=O)c1ccc(N2CCC3(CCC(=O)N(C4CC4)C3)CC2)nc1`, the “Percent Effect” value is on record as 5.2%.

Consider `Cc1ncsc1C(=O)Nc1ccccn1`, for which the “Percent Effect” value is on record as 113.7%.

For `N#Cc1cccc(NC2CC(=O)N(Cc3cccc(F)c3)C2)n1` (stereo not drawn), the “Percent Effect” value is 7.096%.

Consider `Cc1nc(C2CCCN(C(=O)c3ccc(OCC4CC4)nc3)C2)no1` (stereo not drawn), for which the “Percent Effect” value was found to be 97.67%.

Consider `CCSc1ccc(NC(=O)NC(C)c2c(C)noc2C)cn1` (stereo not drawn), for which the “Percent Effect” value amounted to -11.22%.

As for `O=S(=O)(NCc1cccnc1OC1CCCC1)N1CCCCC1`, the “Percent Effect” value is given as 6.628%.

As to `CCOc1cccc(C(=O)NCCC(=O)NCc2ccncc2)c1`, the “Percent Effect” value turned out to be 103.5%.

Consider `Cc1cc(C(=O)N2CCCN(Cc3cnn(C(C)C)c3)CC2)no1`, for which the “Percent Effect” value came out at 2.122%.

With `Cc1nnc(SCCC(=O)N(C)Cc2ccc(F)cc2Cl)[nH]1`, the “Percent Effect” value was 5.698%.

With `Cc1cc(=O)n2ncnc2n1CC(O)COCc1ccccc1Cl` (stereo not drawn), the “Percent Effect” value is reported as -44.43%.

For the molecule `Cc1c(Br)cccc1C(=O)NCCC1CCCNC1.Cl` (stereo not drawn), the “Percent Effect” value is 6.591%.

On to `c1cnn(CC2CCCCN2c2ncnc3sccc23)c1` (stereo not drawn), for which the “Percent Effect” value was found to be -1.869%.

Consider `CN(C)S(=O)(=O)N1CCC(C)(c2ncc(C(N)=O)s2)CC1`, for which the “Percent Effect” value stood at 173.8%.

For `COCC1c2nnn(CC3CC3)c2CCN1C(=O)c1cc(C)[nH]c1C` (stereo not drawn), the “Percent Effect” value is listed as -16.52%.

As for `CCOCC1CN(C(=O)c2ccco2)Cc2cnn(C)c21` (stereo not drawn), the “Percent Effect” value is given as 93.66%.

`Cc1c(C(=O)N2CCC(O)(CN(C)C)C2)c2cc(O)ccc2n1C` (stereo not drawn): the “Percent Effect” value is listed as -4.838%.

Consider `c1cncc(OCCCNC2COc3ccccc3C2)c1` (stereo not drawn), for which the “Percent Effect” value worked out at 107.3%.

As for `CCCc1nc(C)cc(N2CCC3(CCC(=O)N(C4CC4)C3)CC2)n1`, the “Percent Effect” value was -0.6506%.

Regarding `CC(C)N1[C@H](Cn2cccn2)C[C@@H]2CN(Cc3ccoc3)CC[C@@H]21.O=C(O)C(F)(F)F.O=C(O)C(F)(F)F.O=C(O)C(F)(F)F`, the “Percent Effect” value is -17.46%.

As to `COCCCC(=O)NCc1cccc(NC(N)=O)c1`, the “Percent Effect” value amounted to -9.096%.

Turning to `CNC(=O)C1(c2cnccn2)CCCN1C(=O)c1cccc(F)c1` (stereo not drawn), the “Percent Effect” value amounted to 96.69%.

Regarding `COc1ccc(-c2n[nH]cc2CN(C)Cc2nonc2C)c(F)c1`, the “Percent Effect” value is on record as -4.147%.

For the molecule `COc1ccc(C(C)C)cc1C1CC(=O)NCc2nc(N(C)C)sc21` (stereo not drawn), the “Percent Effect” value came out at -38.77%.

Take `CSC1(CNC(=O)N(C)Cc2ccc(C)s2)CCOCC1`: the “Percent Effect” value is reported as -11.34%.

As for `CCc1nc(C2CCCN(C(=O)c3ccc(F)cc3)C2)no1` (stereo not drawn), the “Percent Effect” value was 103.7%.

On to `CCCc1nnc(N(C)CC2CCCN(CC)C2)o1` (stereo not drawn), for which the “Percent Effect” value is reported as -14.65%.

For `O=C(CCC(=O)N1CCOCC1c1ccccc1)c1cccs1` (stereo not drawn), the “Percent Effect” value is -0.4955%.

As for `Cc1cc(CN2CCOCS2(=O)=O)ccc1F`, the “Percent Effect” value turned out to be -11.48%.

`N#Cc1cccc(NC(=O)CCn2nc(-c3cccs3)oc2=O)c1`: the “Percent Effect” value was found to be 113.1%.

Turning to `Cc1nc(C(C)(C)NCc2ncc(C3CC3)o2)sc1C`, the “Percent Effect” value is on record as -9.268%.

Consider `Cc1nn(C)c2nc(N3CCCC3c3nccs3)sc12` (stereo not drawn), for which the “Percent Effect” value came to 105.7%.

As to `COc1ccc(C(=O)O)c(OCC(=O)NC(C)c2ccc(F)cc2)c1` (stereo not drawn), the “Percent Effect” value is on record as -5.25%.

With `CN(C)C(=O)N1C[C@H]2CC[C@@H]1CN(C1Cc3ccccc3C1)C2`, the “Percent Effect” value is 7.395%.
